Measurements: PubChem BioAssay (NCI)
About 83,000 compounds went through this panel and 20% of them were active in at least one assay; those are over-represented in the sample as a whole.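 For each line, cells grew in 96-well plates with the test compound present at a single concentration for 48 hours.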 Activity calls are given as the source filed them. The calls were made as follows: active = growth percent below 10; inactive = the rest.

What was measured:
Assay in all cases: NCI-60 one-dose screen, 48 h (100 = growth as untreated, 0 = no growth, -100 = all killed)
Details in all cases: 10 µM unless noted
HCT-15 colon = system: HCT-15 colon
HT29 colon = system: HT29 colon
SNB-75 CNS = system: SNB-75 CNS
SNB-19 CNS = system: SNB-19 CNS
U251 CNS = system: U251 CNS
PC-3 prostate = system: PC-3 prostate
SK-MEL-5 melanoma = system: SK-MEL-5 melanoma
UACC-62 melanoma = system: UACC-62 melanoma
LOX IMVI melanoma = system: LOX IMVI melanoma
SK-MEL-28 melanoma = system: SK-MEL-28 melanoma

Measured: growth

CCOC(=O)c1cnn2c3ccccc3n(S(=O)(=O)c3ccc(OC)cc3)c12
active: SK-MEL-5 melanoma -15%
inactive: HCT-15 colon 13% | HT29 colon 11.6% | SNB-75 CNS 61.3% | SNB-19 CNS 27.5% | U251 CNS 26.3% | PC-3 prostate 35.7% | UACC-62 melanoma 25.7% | LOX IMVI melanoma 18.7% | SK-MEL-28 melanoma 57.9%

O=C(/C=C/c1sc(Cl)nc1Cl)c1ccccc1
active: LOX IMVI melanoma 3.61%
inactive: HCT-15 colon 30.4% | HT29 colon 88.6% | SNB-75 CNS 86.5% | SNB-19 CNS 96% | U251 CNS 69.9% | PC-3 prostate 84.8% | SK-MEL-5 melanoma 102% | UACC-62 melanoma 93.5% | SK-MEL-28 melanoma 95.4%

CC1=C(C)C(=O)C(Nc2cccc(C(=O)OC(C)(C)C)c2)=C(Br)C1=O
inactive: HCT-15 colon 73.2% | HT29 colon 118% | SNB-75 CNS 59.7% | SNB-19 CNS 84.6% | U251 CNS 90.7% | PC-3 prostate 71.7% | SK-MEL-5 melanoma 96% | UACC-62 melanoma 79.2% | LOX IMVI melanoma 34.9% | SK-MEL-28 melanoma 101%

Cc1ccc(/C=C2\Oc3ccc(O)c(O)c3C2=O)cc1
active: HCT-15 colon 9.23%
inactive: HT29 colon 87.8% | SNB-75 CNS 32.5% | SNB-19 CNS 37.9% | U251 CNS 20.2% | PC-3 prostate 43.3% | SK-MEL-5 melanoma 47.3% | UACC-62 melanoma 45.3% | LOX IMVI melanoma 16.9% | SK-MEL-28 melanoma 53.6%

Cc1cccc(OCC(O)CN2CCN(c3ccc(Cl)cc3)CC2)c1 (stereo not given)
inactive: HCT-15 colon 117% | HT29 colon 104% | SNB-75 CNS 95.1% | SNB-19 CNS 99.8% | U251 CNS 104% | PC-3 prostate 86.5% | SK-MEL-5 melanoma 100% | UACC-62 melanoma 94.2% | LOX IMVI melanoma 96.8% | SK-MEL-28 melanoma 100%

Cc1ccc(C(=O)N/N=C/c2cccc([N+](=O)[O-])c2)cn1
inactive: HCT-15 colon 109% | HT29 colon 114% | SNB-75 CNS 94.2% | SNB-19 CNS 98.5% | U251 CNS 107% | PC-3 prostate 95.4% | SK-MEL-5 melanoma 98.9% | UACC-62 melanoma 98.1% | LOX IMVI melanoma 105% | SK-MEL-28 melanoma 103%

COc1cc2cc(Oc3ccc(NC(=O)Nc4ccc(F)c(C(F)(F)F)c4)cc3)c(C)nc2cc1OCCN1CCOCC1
active: HT29 colon 8.41% | PC-3 prostate 5.95% | SK-MEL-5 melanoma -37.6%
inactive: HCT-15 colon 13.6% | SNB-75 CNS 51.6% | SNB-19 CNS 25.1% | U251 CNS 13.6% | UACC-62 melanoma 33.9% | LOX IMVI melanoma 12.8% | SK-MEL-28 melanoma 43.1%

CC(=O)CC[C@H]1C(=O)N[C@@H](C(C)C)C(=O)N[C@@H](Cc2cc(O)cc(F)c2)C(=O)N2CCC[C@H](N2)C(=O)O[C@H](/C(C)=C/C=C/C(=O)OC(C)(C)C)C/C=C/C=C/[C@H](O)[C@H](C)[C@H]1O
inactive: HCT-15 colon 26.6% | HT29 colon 29.6% | SNB-75 CNS 54.6% | SNB-19 CNS 70% | U251 CNS 43.3% | PC-3 prostate 48.6% | SK-MEL-5 melanoma 51% | UACC-62 melanoma 52.4% | LOX IMVI melanoma 48.6% | SK-MEL-28 melanoma 59.4%

C/C=C(\C)C(=O)N[C@H]1[C@@H](OC(C)=O)C[C@]2(C)C3CC[C@@]4(C)C(CC[C@@H]4C(C)N(C)C)C3CCC2[C@H]1O (stereo not given in full)
active: HCT-15 colon 2.88% | SK-MEL-5 melanoma 5.99% | SK-MEL-28 melanoma -35.8%
inactive: HT29 colon 11.3% | SNB-75 CNS 60.3% | SNB-19 CNS 101% | U251 CNS 68.7% | PC-3 prostate 45% | UACC-62 melanoma 13.6% | LOX IMVI melanoma 16.8%

O=c1c2cc(F)ccc2sc2c(NCCN3CCOCC3)nc3ccccc3c12
inactive: HCT-15 colon 20.8% | HT29 colon 21.6% | SNB-75 CNS 59.5% | SNB-19 CNS 75.3% | U251 CNS 52.4% | PC-3 prostate 69% | SK-MEL-5 melanoma 95.1% | UACC-62 melanoma 81.5% | LOX IMVI melanoma 20.6% | SK-MEL-28 melanoma 96.7%

Cc1cc(-c2cc(C)c(N)cc2C)c(C)cc1N
inactive: HCT-15 colon 73% | HT29 colon 99% | SNB-75 CNS 101% | SNB-19 CNS 85.2% | U251 CNS 71.8% | PC-3 prostate 80.5% | SK-MEL-5 melanoma 81.6% | UACC-62 melanoma 75.8% | LOX IMVI melanoma 75.6% | SK-MEL-28 melanoma 89.3%

O=C(Nc1ccc(Br)cc1F)c1cc(Br)ccc1O
inactive: HT29 colon 59.3% | SNB-19 CNS 19.6% | U251 CNS 13.8% | PC-3 prostate 11.9%
active: HCT-15 colon 4.49% | SNB-75 CNS 1.84% | SK-MEL-5 melanoma -93.7% | UACC-62 melanoma -31.4% | LOX IMVI melanoma 6.99% | SK-MEL-28 melanoma 8.29%

O=C(O)CCC/C=C\C[C@H]1C=CC(=O)/C1=C/C[C@@H](O)CCc1cccc(C(F)(F)F)c1
active: HCT-15 colon -55.8% | HT29 colon -8.89% | SNB-19 CNS 7.63% | U251 CNS -71.1% | PC-3 prostate -19.3% | SK-MEL-5 melanoma -85.9% | UACC-62 melanoma -62.2% | LOX IMVI melanoma -60.9% | SK-MEL-28 melanoma -43.6%
inactive: SNB-75 CNS 72.8%

N#Cc1c(-c2ccccc2)nc(SCC(=O)Nc2nc(-c3ccc(Cl)cc3)cs2)[nH]c1=O
inactive: HCT-15 colon 104% | HT29 colon 93.3% | SNB-75 CNS 84.3% | SNB-19 CNS 101% | U251 CNS 95.3% | PC-3 prostate 91.6% | SK-MEL-5 melanoma 97.9% | UACC-62 melanoma 88.4% | LOX IMVI melanoma 100% | SK-MEL-28 melanoma 101%

O=c1ccc(N=Nc2ccccc2)ccc1Cl
active: HCT-15 colon 2.07% | LOX IMVI melanoma -77.1%
inactive: HT29 colon 27.5% | SNB-75 CNS 74.5% | SNB-19 CNS 81.8% | U251 CNS 54.4% | PC-3 prostate 56.2% | SK-MEL-5 melanoma 55.5% | UACC-62 melanoma 55.7% | SK-MEL-28 melanoma 92.5%

COc1ccc(OC)c(/C=C/c2nnc(Nc3ccccc3)o2)c1
inactive: HCT-15 colon 90.5% | HT29 colon 93.6% | SNB-75 CNS 82.1% | SNB-19 CNS 96.9% | U251 CNS 98% | PC-3 prostate 93.8% | SK-MEL-5 melanoma 90% | UACC-62 melanoma 92.1% | LOX IMVI melanoma 99.5% | SK-MEL-28 melanoma 108%

CCOC(=O)C1=C(N)Oc2c(sc3c(CC)cccc23)C1c1ccc(F)cc1 (stereo not given)
inactive: HCT-15 colon 22.4% | HT29 colon 40.4% | SNB-19 CNS 35% | U251 CNS 40.6% | PC-3 prostate 26.1% | SK-MEL-5 melanoma 61.1% | UACC-62 melanoma 22% | LOX IMVI melanoma 35% | SK-MEL-28 melanoma 53.8%
active: SNB-75 CNS -2.89%

COc1ccc(-c2nn(C(=O)c3cc(OC)c(OC)c(OC)c3)c3cc(N)ccc23)cc1
active: HCT-15 colon 4.67% | HT29 colon 0.136% | SK-MEL-5 melanoma -15.8%
inactive: SNB-75 CNS 39.6% | SNB-19 CNS 34% | U251 CNS 12.3% | PC-3 prostate 25.8% | UACC-62 melanoma 42.5% | LOX IMVI melanoma 26.3% | SK-MEL-28 melanoma 45.1%

CC([C@H]1CCC2C3CCC4C(=O)C(NC=O)=CC[C@]4(C)C3CC[C@@]21C)N(C)C (stereo not given in full)
active: HCT-15 colon -37.1% | HT29 colon -20.2% | SK-MEL-5 melanoma -56% | UACC-62 melanoma -39.7% | LOX IMVI melanoma -37.2% | SK-MEL-28 melanoma -70.1%
inactive: SNB-75 CNS 34.1% | SNB-19 CNS 76% | U251 CNS 25.6% | PC-3 prostate 27.4%

Nc1nn(C(=O)Nc2ccc(Cc3ccccc3)cc2)c2ccc(Cl)cc12
inactive: HCT-15 colon 36.6% | HT29 colon 74% | SNB-75 CNS 122% | SNB-19 CNS 83.4% | U251 CNS 65.9% | PC-3 prostate 74.7% | SK-MEL-5 melanoma 35.9% | UACC-62 melanoma 13.3% | LOX IMVI melanoma 39% | SK-MEL-28 melanoma 106%
